# Experimental data: PubChem BioAssay (NCI)
# About 83,000 compounds went through this panel and 20% of them were active in at least one assay; those are over-represented in the sample as a whole.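 Activity criterion: percent growth below 10, measured after cells in 96-well plates were exposed to a single compound concentration for 48 hours.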 Values without a mark were called inactive. Calls of active or inactive are those of the source.
# Test system: MDA-MB-468 breast
# Assay: NCI-60 one-dose screen, 48 h (100 = growth as untreated, 0 = no growth, -100 = all killed)
# Conditions: 10 µM unless noted
row,SMILES,growth
1,CCOC(=O)CC/C(C)=N\Nc1ccc([N+](=O)[O-])cc1,83.2%
2,CN1CCN(Cc2ccc(NC(=O)c3cncc(C#Cc4cnc5ccc(N6CCN(C)CC6)nn45)c3)cc2C(F)(F)F)CC1,-75.2% (active)
3,Cc1cc2c(C)c3cc(C)c(N)cc3nc2cc1N,-5.78% (active)
